Assay results reported in PubChem BioAssay AID1159580 (chemical genetic matrix, 2015).
Among all 5,500 compounds or so, about 2,000 (36%) were called active. Roughly 18% stayed inconclusive and do not appear here. No stated cut-off is given here; in the data, active means normalized growth mostly below about 0.91 (no sharp cut-off); inconclusive means no clear call, values can overlap the other calls; inactive means mostly above about 0.92. Some of the results follow.

Assay: chemical genetic growth profiling, strain panel (AID 1159580);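 further: tested at 20 µM; growth read once vehicle control cultures reached saturation at 30 °C; 1 = growth at the plate median or of vehicle wells; lower values mean less growth of the strain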
Settings: S. cerevisiae deletion strains, growth OD
[1] = locus YAR019C, strain CDC15, hits give low values
[2] = locus YBL105C, strain PKC1, hits give low values
[3] = locus YBR135W, strain CKS1, hits give low values
[4] = locus YBR136W, strain MEC1, hits give low values
[5] = locus YBR160W, strain CDC28, hits give low values
[6] = locus YDL017W, strain CDC7, hits give low values
[7] = locus YDL028C, strain MPS1, hits give low values
[8] = locus YDL101C, strain DUN1, hits give low values
[9] = locus YDL108W, strain KIN28, hits give low values
[10] = locus YDL132W, strain cdc53, hits give low values
[11] = locus YDL214C, strain PRR2, hits give low values
[12] = locus YDR052C, strain DBF4, hits give low values
[13] = locus YDR054C, strain cdc34, hits give low values
[14] = locus YDR226W, strain ADK1, hits give low values
[15] = locus YDR477W, strain SNF1, hits give low values
[16] = locus YER123W, strain YCK3, hits give low values
[17] = locus YER133W, strain GLC7, hits give low values
[18] = locus YFL009W, strain cdc4, hits give low values
[19] = locus YFL029C, strain CAK1, hits give low values
[20] = locus YFR003C, strain YPI1, hits give low values
[21] = locus YFR019W, strain FAB1, hits give low values
[22] = locus YFR028C, strain CDC14, hits give low values
[23] = locus YGR040W, strain KSS1, hits give low values
[24] = locus YGR052W, strain FMP48, hits give low values
[25] = locus YGR092W, strain DBF2, hits give low values
[26] = locus YHR030C, strain SLT2, hits give low values
[27] = locus YHR079C, strain IRE1, hits give low values
[28] = locus YHR082C, strain KSP1, hits give low values
[29] = locus YHR205W, strain SCH9, hits give low values
[30] = locus YIL147C, strain SLN1, hits give low values
[31] = locus YJL095W, strain BCK1, hits give low values
[32] = locus YJL157C, strain FAR1, hits give low values
[33] = locus YJR016C, strain ILV3, hits give low values
[34] = locus YJR066W, strain TOR1 (second series), hits give low values
[35] = locus YJR066W, strain TOR1, hits give low values
[36] = locus YKL048C, strain ELM1, hits give low values
[37] = locus YKL067W, strain YNK1, hits give low values
[38] = locus YKL101W, strain HSL1, hits give low values
[39] = locus YKL193C, strain SDS22, hits give low values
[40] = locus YKL203C, strain TOR2, hits give low values
[41] = locus YLR113W, strain HOG1, hits give low values
[42] = locus YLR133W, strain CKI1, hits give low values
[43] = locus YLR403W, strain SFP1, hits give low values
[44] = locus YML070W, strain DAK1, hits give low values
[45] = locus YMR001C, strain CDC5, hits give low values
[46] = locus YMR205C, strain PFK2 (second series), hits give low values
[47] = locus YMR277W, strain FCP1, hits give low values
[48] = locus YNL006W, strain LST8, hits give low values
[49] = locus YNL020C, strain ARK1, hits give low values
[50] = locus YNL161W, strain CBK1, hits give low values
[51] = locus YNL183C, strain NPR1, hits give low values
[52] = locus YNL207W, strain RIO2, hits give low values
[53] = locus YNL222W, strain SSU72, hits give low values
[54] = locus YNL307C, strain MCK1 (second series), hits give low values
[55] = locus YOL078W, strain AVO1, hits give low values
[56] = locus YOL136C, strain PFK27, hits give low values
[57] = locus YOR061W, strain CKA2, hits give low values
[58] = locus YOR119C, strain RIO1, hits give low values
[59] = locus YOR231W, strain MKK1, hits give low values
[60] = locus YOR329C, strain SCD5, hits give low values
[61] = locus YPL031C, strain PHO85, hits give low values
[62] = locus YPL153C, strain RAD53, hits give low values
[63] = locus YPL204W, strain HRR25, hits give low values
[64] = locus YPL209C, strain IPL1, hits give low values
[65] = locus YPL256C, strain CLN2, hits give low values
[66] = locus YPR025C, strain CCL1, hits give low values
[67] = locus YPR106W, strain ISR1, hits give low values
[68] = locus YPR111W, strain DBF20, hits give low values
[69] = strain NNK1, hits give low values
[70] = strain TSCII, hits give low values

Measured: normalized growth

O=C1Nc2ccccc2/C1=C\c1c[nH]c2ccccc12
active: [1] 0.472 | [2] 0.627 | [4] 0.88 | [5] 0.843 | [6] 0.717 | [8] 0.491 | [10] 0.628 | [11] 0.289 | [12] 0.91 | [13] 0.432 | [14] 0.84 | [15] 0.135 | [16] 0.249 | [17] 0.202 | [18] 0.526 | [19] 0.472 | [20] 0.894 | [21] 0.168 | [22] 0.753 | [23] 0.164 | [24] 0.126 | [25] 0.109 | [26] 0.101 | [27] 0.1 | [28] 0.136 | [29] 0.0414 | [30] 0.814 | [31] 0.0968 | [32] 0.239 | [34] 0.111 | [35] 0.111 | [36] 0.325 | [37] 0.407 | [38] 0.242 | [39] 0.618 | [40] 0.123 | [41] 0.118 | [42] 0.19 | [43] 0.108 | [44] 0.219 | [45] 0.781 | [46] 0.401 | [47] 0.548 | [48] 0.454 | [49] 0.19 | [50] 0.639 | [51] 0.133 | [52] 0.605 | [53] 0.674 | [54] 0.134 | [55] 0.609 | [56] 0.254 | [57] 0.244 | [58] 0.154 | [59] 0.125 | [60] 0.612 | [61] 0.112 | [62] 0.124 | [63] 0.125 | [64] 0.694 | [65] 0.128 | [66] 0.753 | [67] 0.863 | [69] 0.527 | [70] 0.384
inactive: [3] 0.926 | [7] 0.927 | [9] 0.924 | [33] 0.914 | [68] 0.93

O=C1/C(=C/c2c[nH]c3ccccc23)CSc2ccccc21
inactive: [1] 0.989 | [2] 0.975 | [3] 0.981 | [4] 0.966 | [5] 0.99 | [6] 0.983 | [7] 0.979 | [8] 0.98 | [9] 0.987 | [10] 0.99 | [11] 0.938 | [12] 0.985 | [13] 0.987 | [14] 0.983 | [15] 0.961 | [16] 0.906 | [17] 0.948 | [18] 0.988 | [19] 0.988 | [20] 0.987 | [21] 0.973 | [22] 0.98 | [23] 0.947 | [24] 1.04 | [25] 0.945 | [26] 1.07 | [27] 1.06 | [28] 1.01 | [29] 0.957 | [30] 0.965 | [31] 1.02 | locus YJL128C, strain PBS2, hits give low values 0.944 | [32] 0.943 | [33] 0.98 | [34] 0.913 | [35] 1.03 | [36] 0.949 | [37] 0.964 | [38] 0.945 | [39] 0.984 | [40] 1.02 | [41] 1.05 | [42] 0.975 | [43] 0.942 | [44] 0.944 | [45] 0.976 | [46] 0.979 | [47] 0.983 | [48] 0.993 | [49] 0.948 | [50] 0.991 | [51] 1.05 | [52] 0.997 | [53] 0.982 | [54] 0.995 | [55] 0.994 | [56] 0.931 | [57] 0.958 | [58] 0.982 | [59] 1.05 | [60] 0.99 | [61] 0.947 | [62] 0.924 | [63] 0.928 | [64] 0.989 | [65] 1.04 | [66] 0.986 | [67] 0.978 | [68] 0.979 | [69] 0.98 | [70] 0.984
